Results filed as inconclusive are left out. Activity calls are given as the source filed them. The call rests on the fitted dose curve.
Experiment: Primary qHTS to identify inhibitors of SARS-CoV-2 cell entry (AID 1645846); further: nearly all actives have a fitted effect of over 45% in size
Conditions: SARS-CoV-2 pseudovirus cell entry assay, luminescence; activity change, negative = inhibition: at 57.1 µM (top of the series) unless noted
Procedure, shortened: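 HEK293 cells stably expressing human ACE2, pre-treated 1 h with compound, then infected with MLV particles pseudotyped with Wuhan-Hu-1 spike (C-terminal 19-aa truncation). Luciferase luminescence after 48 h at 37 °C, normalised to spike PP and bald PP.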
Molecule O=C(CCCCCCNC(=O)c1cnc(N(c2ccccc2)c2ccccc2Cl)nc1)NO has an activity change, negative = inhibition of 2.82%.
In the case of CC1(C)C(N(O)C(=O)Nc2ccc(Cl)cc2)N(c2ccc(Cl)cc2)C(=O)N1CC(=O)N/N=C/C=C/c1ccc([N+](=O)[O-])o1 (stereo not given), the Potency is reported as 17.8 µM (active).
For Cc1nc(NC(=O)N2CCC[C@H]2C(N)=O)sc1-c1csc(C(C)(C)C)n1, the “outcome” value was “inactive”.
Molecule CC(C)NC(=O)COc1cccc(-c2nc(Nc3ccc4[nH]ncc4c3)c3ccccc3n2)c1 has an activity change, negative = inhibition of -14.8%.
With COc1ccc([C@@H](O)[C@@H](C)Oc2ccc([C@H]3O[C@H](c4ccc(O[C@H](C)[C@H](O)c5ccc(OC)c(OC)c5)c(OC)c4)[C@H](C)[C@H]3C)cc2OC)cc1OC the activity change, negative = inhibition was -95.6%.

From PubChem BioAssay (NCATS)
Potency means the concentration at half of the fitted maximal effect.
